Lassa entry inh = inhibitors of Lassa virus binding or cell entry. AID 540256. Potency, µM (titrated, usually from 37.9 µM), without a hit: at the highest dose activity change, negative = inhibition, most hits filed as inhibitors. Lassa virus pseudotype entry inhibition, cell reporter. 300,000 tested, 1.2% active; calls by dose curve; tested in HEK293 cells; also: potency is read from the fitted curve at half-maximal effect; nearly all actives have a fitted effect of over 50% in size
HCMV inh = inhibitors of human cytomegalovirus; 410,000 tested, 4.5% active; AID 1259415; activity change, negative = inhibition, % at 57.5 µM; HFF cells, HCMV-luciferase reporter, 72 h; hits give low values; in the data active = activity change below about -60%; inconclusive = no clear call, values can overlap the other calls; inactive = above about -39%
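Cell-based, HFFs, 1000 cells/well, 16 h 37C; cpds in DMSO + HCMV-luc, MOI 1 PFU/cell; 72 h 37C; OneGlo luminescence after 5 min RT; norm. to buffer vs Salinomycin 10uM.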
MARV entry inh = Marburg virus entry inhibition | Marburg virus pseudotyped entry inhibition, cell reporter | Potency, µM (highest dose often 37.8 µM), for inactives: top-dose activity change, negative = inhibition, actives largely listed as inhibitors | 300,000 tested, 1.8% active; calls by dose curve; tested in HEK293 cells; also: potency is read from the fitted curve at half-maximal effect
Vaccinia Venus = vaccinia inhibition (Venus reporter); 330,000 tested, 0.46% active; AID 720580; Vaccinia virus Venus reporter expression, fluorescence; Potency, µM (doses to about 36.5 µM), without a hit: at the top dose activity change, negative = inhibition, hits mostly inhibitors; calls by dose curve; tested in A549 cells; also: potency is read from the fitted curve at half-maximal effect; nearly all actives have a fitted effect of over 30% in size
HCV inh = HCV inhibition | Huh7.5.1 HCVcc-Cre infection, luciferase reporter, 44 h | Potency, µM (highest dose often 41.8 µM), for inactives: top-dose activity change, negative = inhibition, usual class: inhibitors | 340,000 tested, 3.4% active | AID 651820; active = well fitted inhibition curve with a large enough effect; inconclusive = small, poorly fitted or top-dose-only effect, or another doubt; inactive = no such curve, though single readings can be large or run the other way; also: potency is read from the fitted curve at half-maximal effect
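Cells (1,000/well) were plated 4 h before compound, then infected with HCVcc-Cre virus (~0.5 moi). After 44 h further culture, infection was read as luciferase luminescence following a 15 min substrate incubation at room temperature.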
VACV mCherry inh = vaccinia inhibition (mCherry reporter); Vaccinia virus mCherry reporter infection, fluorescence; 310,000 tested, 0.63% active; Potency, µM (series often up to 36.5 µM), inactives show top-dose activity change, negative = inhibition, hits mostly inhibitors; AID 720579; calls by dose curve; tested in A549 cells; also: potency is read from the fitted curve at half-maximal effect; nearly all actives have a fitted effect of over 35% in size
* marks the source's active call; other numbers are inactive results; i = inactive; ? = inconclusive; / = no result given; + = active, no number; [ ] = another dose, or the depositor's remark. Hits are enriched below; roughly 7.8% of the tested compounds scored in any of these assays. % is scaled to controls: 0 for no effect and ±100 for the full control effect.

SMILES	Lassa entry inh	HCMV inh	MARV entry inh	Vaccinia Venus	HCV inh	VACV mCherry inh
COc1ccc(Cl)cc1Nc1nc(-c2sc(NC(=O)c3ccco3)nc2C)cs1	/	-31.9	/	-22.8%	2.51µM*	-26.8%
CC1CCN(CCCCOc2ccccc2Br)CC1	?	?	?	-3.7%	?	i
CCOc1ccc(CN(C(=O)c2oc3cc(C)ccc3c2C)C2CCS(=O)(=O)C2)cc1 (configuration not stated)	13µM*	13.8	?	/	?	/
Cc1cc(C)cc(OCCn2ccnc2)c1	/	-4.1	/	/	6.31µM*	/
CCc1cc(C(=O)NCC2Cc3cc(-c4ccccc4C(C)=O)ccc3O2)no1 (configuration not stated)	/	/	/	-1.9%	/	-12.8%
CCCCc1nn2c(=O)cc(COC(=O)c3ccccc3NC(=O)c3ccccc3OC)nc2s1	15.5%[46.1 µM]	-7.6	/	-1.6%	/	-10.6%
Cc1c(C(=O)NCC2CCCN(C)C2)cnn1-c1ncc2c(n1)-c1ccccc1CCC2 (configuration not stated)	/	/	/	-12.3%	/	-15.3%
CC1CCCN(CCCNC(=O)c2cc3c(s2)-c2ccccc2OC3)C1 (configuration not stated)	?	-66.8*	3.16µM*	?	11.2µM*	?
C[C@H]1[C@H](N=[N+]=[N-])[C@H](O)CCO[C@@H]1c1ccccc1	/	/	13.1%[14.2 µM]	/	/	/
Cc1ccc(-c2nnc(Nc3ccc(CC(N)=O)cc3)c3ccccc23)cc1S(=O)(=O)NCCO	/	15.9	/	/	8.5%	/
COC(=O)C1=C(C(=O)OC)[C@@H]2N(CC=C(C)C)c3ccccc3[C@@]23CCC(=O)N(Cc2cccc(C(F)(F)F)c2)C3=N1	?	/	-27.9%[14.2 µM]	/	/	/
O=C(NCCCNc1ccnc2cc(Cl)ccc12)c1ccccc1F	/	-34.0	/	/	10µM*	/
Cc1ccc(C(=O)Nc2nc(COc3ccccc3)cs2)s1	-45.3%	-74.9*	-20.1%	-28.5%	11.2µM*	-8.6%
Cc1nc(N2CCOCC2)c2c(C(=O)NCCc3ccccc3)c(C)oc2n1	?	?	/	-7.8%	/	i
CNC(=O)C1CCN(S(=O)(=O)c2c(C)noc2/C=C/N(C)C)CC1	/	29.3	/	5.1%[7.34 µM]	11.3%	-3.8%[7.34 µM]
CCOC(=O)c1ccccc1NC(=O)CSc1nc2ncccc2[nH]1	3.6%[46.1 µM]	-29.8	/	-0.8%	/	-3.3%
C(=C\c1nc(N2CCCC2)c2ccccc2n1)/c1ccccc1	?	-71.9*	7.08µM*	?	?	?
CCN(CC)S(=O)(=O)c1ccc(C(=O)NC2CC(=O)N(c3ccc(OC)c(OC)c3)C2)cc1 (configuration not stated)	5.2%[46.1 µM]	12.6	/	-4.7%	/	-3.8%
COc1ccc2cc(C(=O)NCc3ccc4c(c3)CCN4C(=O)c3ccc(C)cc3)[nH]c2c1	1.0%[46.1 µM]	66.6	/	-22.8%	/	-29.3%
O=C(Cc1ccccc1)Nc1ccccc1Sc1ccccc1	2.5%	-6.9	-12.2%	-6.9%	21.9%	i
CC1CCN(C(=O)Cn2ncc3c4ccccc4n(Cc4ccc(Cl)cc4)c3c2=O)CC1	18.6%[46.1 µM]	9.3	-17.8%[46.1 µM]	-7.6%	/	-2.5%
Cc1oc2cc3oc(=O)c(CCC(=O)NCCCN4CCOCC4)c(C)c3cc2c1C	/	0.7	/	-6.1%	1.58µM*	-11.1%
Cn1c(=O)c(=O)n(C)c2cc(N3CCCC3)c(NC(=O)c3ccccc3Cl)cc21	9.7%[46.1 µM]	-10.9	3.4%[46.1 µM]	-3.7%	/	-11.7%
CCN(C(=O)[C@@H]1CCCN1C(=O)c1cccs1)c1nc2cc(Cl)ccc2s1	0.7%	118.4	?	-15.8%	10µM*	-11.5%
O=c1[nH]cnc2c1ncn2-c1ccc(Cl)cc1	-3.1%	-14.4	4.5%	-12.2%	10.0%	-4.5%
SMILES	Lassa entry inh	HCMV inh	MARV entry inh	Vaccinia Venus	HCV inh	VACV mCherry inh
Cc1ccc(Cn2ncc3c(N4CCN(c5ccc(C)cc5)CC4)ncnc32)cc1	-0.1%	?	?	-20.1%	?	-19.9%
CN1C(=O)C(C)(C)c2cc(S(=O)(=O)N3CCCC(C(=O)Nc4ccc(Cl)cc4)C3)ccc21 (configuration not stated)	/	?	/	?	11.2µM*	?
COc1cc2c(c(OC)c1OC)-c1ccc(NC(=O)c3ccccc3)c(=O)cc1[C@@H](NC(C)=O)CC2	20.2%	-88.5*	19.4%[46.1 µM]	-2.0%	14.2%	-11.3%
Cc1c(C(C)C)c(=O)n(-c2ccc(S(=O)(=O)NCc3ccccc3)cc2)n1C	2µM*	-85.2*	?	-11.5%	0.891µM*	-20.1%
OC[C@H]1OC(O)[C@H](O)[C@@H](O)[C@H]1O (some centres not stated)	/	-61.3*	/	-11.1%	-15.3%	-0.7%
COc1cc(N(C)C)ccc1/C=C/c1ccnc2ccccc12	/	/	/	46.9%	/	-28.0%
COc1ccc(S(=O)(=O)N2CCOCC2)cc1NC(=O)CN1CCC(Cc2ccccc2)CC1	10µM*	-66.2*	?	?	10µM*	?
COc1cccc2c1NC1(C)c3ccccc3-n3nncc3CN1C2=O (configuration not stated)	/	-7.8	/	/	/	/
O=c1c2cn[nH]c2nc(SCc2cc(=O)n3cc(Br)ccc3n2)n1-c1ccc(Br)cc1	3.5%	-72.5*	?	?	?	?
O=C(CN1C(=O)c2ccccc2C1=O)Oc1ccc(Cl)cc1	6.5%[46.1 µM]	-4.6	-3.1%[46.1 µM]	-14.8%	7.5%	i
COCc1[nH]nc2c1[C@@H](c1ccc(OC)cc1)C(C#N)=C(N)O2	/	/	5.0%	/	/	/
CN1CCN(C2=Cc3ccc(Cl)cc3Sc3ccc(F)cc32)CC1	?	22.1	7.94µM*	?	?	?
CC(=O)N1CC(C)Sc2ccc(S(=O)(=O)NCCc3ccccc3)cc21 (configuration not stated)	/	+	/	/	?	/
CCOC(=O)c1cccc(-[n+]2c(-c3ccccc3)cc(-c3ccccc3)cc2-c2ccccc2)c1	/	-99.1*	/	-26.5%	?	i
Cc1ccc(C(=O)Nc2ncc3c(Cl)cccc3n2)cc1	?	-89.9*	?	-18.3%	-25.0%	-9.2%
CNCCc1c[nH]c2ccccc12	/	/	/	-5.2%	10.3%	i
COc1cccc2c1C(=O)c1c(O)c3c(c(O)c1C2=O)CC(O)(C(C)=NO)CC3OC1CC(N)C(O)C(C)O1 (configuration not stated)	?	-99.6*	?	i	?	383.7%
COc1ccc(NC(=O)c2n[nH]c(=O)c3ccccc23)cc1S(=O)(=O)N1CCCCC1	?	-17.0	?	-26.6%	11.2µM*	?
O=S(=O)(c1ccccc1)c1nnn2c1nc(NCc1ccc(F)cc1)c1sccc12	18.6%[46.1 µM]	23.7	/	-7.0%	/	-11.8%
Cc1ccc(-c2cc(C(F)F)nc(N3CCOCC3)n2)cc1	-4.7%[46.1 µM]	-39.1	?	?	5.62µM*	-5.2%
COc1cc(OC)c(OC)cc1CN1CCN(Cc2cccc(F)c2)CC1	/	20.7	/	/	-8.8%	/
O=C(NC1CCC1)O[C@H]1CC[C@@]23CCCN2C(=O)CCC[C@H]3[C@H]1Cc1ccccc1	/	-20.5	/	/	/	/
O=Cc1cccc(C=O)c1	/	/	/	-18.1%	/	i

Bioassay records from PubChem BioAssay.
